Compounds without any hit were thinned out: in the full panel of roughly 83,000, 20% have a hit.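 Percent growth is the endpoint: 0 to 100 indicates growth inhibition (40 means 60% inhibition), 0 means no net growth, and negative values indicate cell death.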 Values without a mark were called inactive. Active and inactive are the calls of the source. How the source made its calls: active means growth percent below 10; inactive means the rest.
System: MDA-MB-468 breast
Test: NCI-60 one-dose screen, 48 h (100 = growth as untreated, 0 = no growth, -100 = all killed)
Settings: 10 µM unless noted

SMILES | growth
Cc1[nH]c2ccc(F)cc2c1CCNC(=O)C1CCN(C(=O)c2ccccc2)CC1 | 87.7% [25 µM]
Cc1cc(O)cc(-c2nn(C)cc2-c2cc(N3CCOCC3)nc(-c3cccnc3)n2)c1 | -3.22% (active)
O=S(=O)(O)c1cnccn1 | 105%
CC1=NOC(=O)/C1=C\c1ccc(O)cc1 | 103%
O=C(NCc1ccc(Cn2c(=O)sn(-c3ccc(Cl)cc3)c2=O)cc1)OCc1ccc2c(Cl)cc(Cl)c(O)c2n1 | 45.4%
Cl.Fc1c[c-]c(-c2ccccn2)c(F)c1.[Pt].c1ccc([PH+](c2ccccc2)c2ccccc2[PH+](c2ccccc2)c2ccccc2)cc1 | -85.8% (active)
Cc1ccc(C(=O)/C(=C\c2ccc([N+](=O)[O-])cc2)S(=O)Cc2ccc(F)cc2)cc1 (stereo not drawn) | -10.3% (active)
CC1=CC(=O)CC(C)(C)[C@@]1(O)/C=C/C(C)=C\C(=O)O | -45.1% (active)
O=C(Nc1ccc(Nc2cc(Nc3ccccc3)ncn2)cc1)Nc1cc(C(F)(F)F)ccc1F | 55.3%
COc1ccc(-c2cc(-c3cccnc3)nc3sc4c(N)c(C(C)=O)c(-c5ccccc5)nc4c23)cc1OC | 76.3%
CC(C)(C)c1ccc(C(=O)Nc2sc3cc(O)ccc3c2C(N)=O)cc1 | 46.8%
CCCCCCCCCCCC(=O)OCCNC(=O)C[n+]1ccccc1 | 101%
COc1ccc(S(=O)(=O)NCCNc2nccc(-c3c(-c4cccc(F)c4)nc4sccn34)n2)cc1 | 23.3%
